Compound activity as filed in PubChem.
An excerpt weighted towards active compounds, which were near 2.2% of everything screened.
KLF5 inh = suppresses KLF5 promoter-driven expression; AID 1700; 290,000 compounds, 0.23% hits; DLD-1 KLF5 promoter-luciferase reporter, luminescence; inhibition, % at 5 µM;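 active = inhibition above a per-plate limit of that plate's mean compound inhibition plus 3 SD, cut at about 60% in these data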;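 note: 0% = DMSO wells and 100% = LY294002 at 200 µM; higher means less KLF5 promoter-driven luciferase light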
APP 5UTR inh = APP translation inhibition. SH-SY5Y APP 5'UTR-luciferase reporter, luminescence. inhibition, % at 2 µM. 190,000 compounds, 0.82% hits. AID 1285;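 active = inhibition above a set limit, derived from the sample mean plus 3 SD, cut at about 45% in these data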
IEC-6 cytotox = kills IEC-6 intestinal cells in KLF5 counter-screen; inhibition, % at 5 µM; 290,000 compounds, 0.78% hits; IEC-6 cytotoxicity, luminescence viability; AID 1825;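 note: 0% = plate median of test compound wells and 100% = cytotoxic reference compound wells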
Ba/F3 V617F tox = loss of viability in JAK2V617F-driven Ba/F3 cells; AID 1446; Ba/F3 EpoR-JAK2V617F viability, ATP luminescence; inhibition, % at 5.6 µM; 220,000 compounds, 1.1% hits;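 active = inhibition above the campaign mean plus 3 SD over all tested compounds, cut at about 24% in these data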;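 note: cytokine-independent growth of Ba/F3 cells driven by EpoR plus mutant JAK2; 0% = DMSO-treated cells and 100% = JAK inhibitor I control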
BaF3 parental = parental Ba/F3 viability inhibition as JAK2V617F counter-screen; 220,000 compounds, 1.1% hits; AID 1486; inhibition, % at 5.6 µM; CellTiter-Glo ATP luminescence;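 active = inhibition above a per-campaign cutoff, the mean inhibition of all tested compounds plus 3 SD, cut at about 27% in these data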;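 note: 0% = DMSO wells and 100% = JAK Inhibitor I control wells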
aSyn UTR inh = MLPCN primary screen, SNCA 5' untranslated region. AID 1813. inhibition, % (tested at 7.5 µM). 300,000 compounds, 0.82% hits. alpha-synuclein 5'UTR reporter, inhibitor activity; in the data active = inhibition above about 60%;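 note: H4 neuroglioblastoma cells stably carrying SNCA 5'UTR luciferase fusion; 0% = DMSO wells and 100% = positive control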
IEC-6 tox confirm = confirmation of cytotoxic compounds in rat IEC-6 intestinal epithelial cells | shares compounds with IEC-6 cytotox | IEC-6 rat intestinal epithelial viability, luminescence | inhibition, % at 5 µM | 1,900 compounds, 63% hits;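 note: 0% = vehicle and 100% = reference cytotoxic drug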
* marks the source's active call; other numbers are inactive results; . = not tested or not shown. Cut-off read from the data, not from the text of the source, unless noted: active = inhibition above about 22%; inactive = the rest.

SMILES	KLF5 inh	APP 5UTR inh	IEC-6 cytotox	Ba/F3 V617F tox	BaF3 parental	aSyn UTR inh	IEC-6 tox confirm
Cc1cccn2c(=O)c3cc(C(=O)NCc4ccco4)c(=N)n(CCc4ccccc4)c3nc12	-16	.	-12	1	-4	.	.
CC(C)=CCc1c(O)c(CC=C(C)C)c2c(c1O)-c1cc(O)c(O)cc1CC2	.	.	.	.	.	-17	.
CCS(=O)(=O)c1ncc(Cl)c(C(=O)Nc2ccc(S(=O)(=O)N3CCC(C)CC3)cc2)n1	43	.	96*	.	.	65*	8
Cc1cccn2c(=O)c3cc(C(=O)NCCc4ccccc4)c(=N)n(Cc4ccco4)c3nc12	25	.	63*	.	.	-27	-2
Nc1ccc(-c2nc3nc(N)nc(N)c3nc2-c2ccc(N)cc2)cc1	-27	.	2	0	-4	0	.
S=C(Nc1ccccc1)N1CCOCC1	-17	1	-1	1	5	18	.
Cc1cc(/C=N/NC(N)=S)c(O)c(/C=N/NC(N)=S)c1	-16	.	90*	-2	2	7	13
COc1cc(/C=N/NC(=O)c2csc3c2CCCC3)cc(OC)c1O	-15	-10	-3	0	4	-11	.
CCCOc1ccc(C(=O)CCC(=O)OCC(=O)N(C)c2c(N)n(Cc3ccccc3)c(=O)[nH]c2=O)cc1	-25	.	-5	.	.	5	.
CC(C)OC(=O)Nc1ccc2c(c1)N(C(=O)N1CCN(C)CC1)c1ccccc1CC2	-55	.	35*	25*	29*	-62	21
COc1ccccc1Nc1c2c(nc3ccccc13)CCC2	14	.	48*	.	.	19	31*
COc1cc2c(cc1NC(=O)c1ccc(C)c([N+](=O)[O-])c1)oc1ccccc12	-5	5	7	-1	3	-3	.
O=C(O)CSc1cc(NS(=O)(=O)c2ccc(Cl)cc2)c2ccccc2c1O	-42	.	57*	.	.	21	-3
CC1=C([N+](=O)[O-])C(c2ccccc2)C2=C(N1)c1ccccc1C2=O (stereo not given)	58	57*	47*	77*	71*	113*	56*
COc1ccc2c(c1OC)C(=O)OC2Nc1nc(-c2ccc([N+](=O)[O-])cc2)cs1 (stereo not given)	-31	.	-4	-1	-3	-56	.
CC1(C)N=C(N)N=C(N)N1c1ccccc1	8	6	40*	96*	99*	99*	52*
COc1ccc(C(=O)c2ccc(OC)c(N)c2)cc1N	38	91*	76*	81*	81*	46	61*
c1ccc(CNc2c3ccccc3nc3ccccc23)cc1	-4	.	26*	.	.	-332	16
COc1ccc(C(=O)N/N=C/c2ccc(OC)c(COc3ccccc3)c2)cc1	-41	.	0	.	.	9	.
COC(=O)c1cn(NC(=O)C2CCC(C)CC2)c(=O)c2ccccc12 (stereo not given)	24	-15	6	4	3	17	.
COc1ccc(OC)c(C(=O)c2ccc(C(=O)c3cc(OC)ccc3OC)cc2)c1	-38	-1	2	-4	0	17	.
CCCOc1ccc(C(=O)NNC(=S)NC(=O)c2cccs2)cc1	28	.	39*	.	.	54	50*
CCC(=O)Nc1cc(-c2nn(C)c(=O)c3ccccc23)ccc1N1CCOCC1	11	-7	4	-4	2	12	.
CC(C)C(=O)NNc1ccc(C(F)(F)F)cn1	-11	.	-2	-3	1	21	.
O=C(CCn1nc(-c2ccccc2)c2ccccc2c1=O)NN1CCOCC1	18	8	-7	-2	0	-5	.
SMILES	KLF5 inh	APP 5UTR inh	IEC-6 cytotox	Ba/F3 V617F tox	BaF3 parental	aSyn UTR inh	IEC-6 tox confirm
CCOc1ccc(NC(=O)CC(Cc2cc(C)cc(C)c2)C(=O)O)cc1 (stereo not given)	-13	.	2	.	.	-6	.
COc1cc(OC)c(NC2=CC(=O)C(=O)c3ccccc32)cc1Cl	42	.	78*	.	.	107*	31*
CCCNS(=O)(=O)c1cccc(C(=O)OCc2cc(=O)oc3cc(OC)ccc23)c1	43	.	62*	.	.	-97	16
CCC(C)c1ccc(C(CC)NC(=O)C2CCCO2)cc1 (stereo not given)	-22	.	-2	.	.	14	.
O=C(NC(=S)N1CCc2ccccc21)c1ccccc1Br	-58	-16	4	-2	5	-38	.
O=C(Cn1cnc2ccccc2c1=O)N1CCc2ccccc2C1	-21	8	-2	-4	8	-6	.
O=C1C(=O)N(CCS(=O)(=O)c2ccccc2)c2ccc(Cl)cc21	-15	.	40*	.	.	-27	4
COc1cccc(N2CCN(c3ccc(S(=O)(=O)N4CCCC4)cc3)CC2)c1	-13	25	-1	1	6	.	.
COc1ccc(OCC(=O)Nc2ccccc2N2CCCCC2)cc1	56	.	70*	.	.	21	42*
O=C(Nc1ccc(S(=O)(=O)N2CCOCC2)cc1)c1cc(-c2cc(Cl)ccc2O)n[nH]1	42	.	36*	77*	60*	34	5
COc1cccc(-n2c(-c3ccc4[nH]c(C)c(C)c4c3)n[nH]c2=S)c1	-25	-2	48*	4	6	4	46*
O=C(c1ccccc1)c1cc([N+](=O)[O-])ccc1N1CCCC1	-6	-12	8	-3	-1	15	.
N#CC(C#N)=C1C(=O)N(CCN2CCOCC2)c2ccccc21	-14	.	6	0	-3	-26	.
C/C(CC(=O)Nc1ccc(C)c(Cl)c1)=N\NC(=O)c1ccccn1	-81	.	2	.	.	-71	.
Cc1cccc(Cc2nnc(CCC(=O)N(CC3CC3)CC3CCCO3)o2)c1 (stereo not given)	-73	-50	0	-1	4	-112	.
COc1cc(C(=O)Nc2ccc3ccccc3c2)cc(OC)c1OC	43	.	78*	.	.	88*	59*
CCOC(=O)c1ccc(NC(=O)CCS(=O)(=O)Cc2ccccc2)cc1	-27	.	-6	.	.	-9	.
Cc1cccc(CS(=O)(=O)c2ncc(Cl)c(C(=O)NCc3ccc4c(c3)OCO4)n2)c1	25	.	31*	.	.	41	33*
O=C(O)CCNc1ccc(NCCC(=O)O)c2c1C(=O)c1ccccc1C2=O	-1	.	24*	.	.	15	10
Cc1ccc(S(=O)(=O)c2ncccc2[N+](=O)[O-])cc1	25	.	101*	.	.	-39	2
CC1Sc2ccc(S(=O)(=O)CCC(=O)N3CCN(c4ccccc4F)CC3)cc2NC1=O (stereo not given)	-4	.	2	.	.	5	.
Cc1ccccc1-c1nc(CN2CCC(C(=O)NCCCN3CC(C)CC(C)C3)CC2)c(C)o1 (stereo not given)	1	-12	60*	15	21	1	53*
